Assay results reported in PubChem BioAssay AID1211 (NMMLSC, 2008).
Unmarked numbers belong to inactive results. Calls of active or inactive are those of the source. How the calls were made is not given here.

Each molecule was assayed against Estrogen receptor (Homo sapiens) (UniProt P03372) (assay: ERalpha ligand binders by competition, primary screen, cell-based, Cos7 ERalpha-GFP, flow cytometry (AID 1211;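 further: 0% = DMSO vehicle wells and 100% = no E2-Alexa633 signal left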)). Conditions: fluorescent ligand competition, at 10 µM, active compounds read high.
Estrogen receptor (Homo sapiens), sequence (P03372 whole entry, looked up): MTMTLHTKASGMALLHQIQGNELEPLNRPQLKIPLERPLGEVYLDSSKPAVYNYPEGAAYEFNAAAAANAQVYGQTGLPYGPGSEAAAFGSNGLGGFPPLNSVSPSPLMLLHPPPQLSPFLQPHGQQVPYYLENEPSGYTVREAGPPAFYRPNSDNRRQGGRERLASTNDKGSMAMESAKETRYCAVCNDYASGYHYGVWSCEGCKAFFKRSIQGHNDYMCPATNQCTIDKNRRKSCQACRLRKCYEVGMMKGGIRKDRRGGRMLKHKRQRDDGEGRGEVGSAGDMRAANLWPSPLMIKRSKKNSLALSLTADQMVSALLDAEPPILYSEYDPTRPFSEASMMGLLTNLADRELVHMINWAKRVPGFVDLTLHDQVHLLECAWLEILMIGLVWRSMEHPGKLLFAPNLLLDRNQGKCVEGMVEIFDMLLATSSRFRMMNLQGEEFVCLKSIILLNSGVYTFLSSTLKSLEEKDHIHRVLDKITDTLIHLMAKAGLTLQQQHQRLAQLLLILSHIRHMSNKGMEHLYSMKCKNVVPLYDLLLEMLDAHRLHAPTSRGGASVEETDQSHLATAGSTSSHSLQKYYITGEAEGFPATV

Row | Structure (SMILES) | inhibition of ligand binding
1 | CC(C)C1Nc2ccc(S(N)(=O)=O)cc2C2C=CCC21 (stereo not drawn) | 70% (active)
2 | CCC(Oc1ccc2c3c(c(=O)oc2c1C)CCC3)C(=O)OC (stereo not drawn) | 15%
3 | Cc1ccccc1-n1nc(-c2ccc(N)cc2)cc1N | 7%
4 | CC1=CC(C)C2(CO)COC(c3ccccc3O)C1C2C (stereo not drawn) | 0%
5 | COc1ccc(C2(CNCC(N)=O)CCCC2)cc1OC | 10%
6 | CCCCCCc1cc2c3c(c(=O)oc2cc1OCC(=O)OC)CCC3 | 0%
7 | CC1(C)C=C(c2ccc(O)cc2)CC(C)(C)N1 | 8%
8 | COc1cc(NC(=O)c2cccs2)c(C(=O)OCC(=O)NC(=O)NCc2ccccc2)cc1OC | 24%
9 | O=c1oc2c(CN3CCCC3)c(O)ccc2c2c1CCC2 | 0%
10 | Oc1ccc(-c2[nH]nc(-c3ccccc3)c2-c2nc3ccccc3[nH]2)cc1 | 33%
11 | CCCOc1cc2oc(=O)c3c(c2cc1CC)CCCC3 | 0%
12 | CC(=O)c1ccc(N2Cc3ccccc3C2)cc1 | 8%
13 | COc1ccc(NS(=O)(=O)c2ccc3c(c2)[C@H]2C=CC[C@H]2[C@@H](c2cccc(OC)c2OC)N3)cc1 | 0%
14 | COc1cccc2sc(Nc3nnc(-c4ccc(F)cc4)o3)nc12 | 17%
15 | COC(=O)c1ccc(C2Nc3ccc(/C(C)=N/NC(=O)C(OC)c4ccccc4)cc3C3C=CCC32)cc1 (stereo not drawn) | 0%
16 | O=c1oc2cc(O)ccc2c2c1CCCC2 | 7%
17 | COc1ccc2c(c1)C1OCCC1C(c1ccco1)N2 (stereo not drawn) | 46%
18 | Cc1sc2ncnc(SCC(=O)NC(=O)NCc3ccco3)c2c1C | 19%
19 | CCCCOc1cc(OCCCC)c2c3c(c(=O)oc2c1)CCCC3 | 19%

Row | Structure (SMILES) | inhibition of ligand binding
20 | CCSc1nc2c(cnn2-c2ccc(C)cc2)c(=O)[nH]1 | 22%
21 | COc1ccc(C2CC(c3ccccc3)=NN2C(=O)CSc2nccc(=O)[nH]2)cc1 (stereo not drawn) | 20%
22 | COc1cccc(-c2[nH]nc3c2C(c2ccoc2)C(C#N)=C(N)O3)c1 (stereo not drawn) | 23%
23 | CCCc1cc(=O)oc2c(C)c(OC3CCCCC3=O)ccc12 (stereo not drawn) | 0%
24 | CCOC(=O)c1c(N)sc2c1CC(C)(C)NC2(C)C | 8%
25 | CCCOc1cc(OCCC)c2c3c(c(=O)oc2c1)CCCC3 | 3%
26 | Cc1oc2ccc(OCC#N)cc2c1C(=O)OC(C)C | 0%
27 | COc1ccc(C(=O)N/N=C(\C)c2ccc3c(c2)C2C=CCC2C(c2ccccc2)N3)cc1 (stereo not drawn) | 73% (active)
28 | Cc1nc2ccccc2n1-c1cc(C(C)(C)C)c(O)c(C(C)(C)C)c1 | 9%
29 | COc1cccc(NS(=O)(=O)c2ccc3c(c2)C2C=CCC2C(c2ccc(C(=O)O)cc2)N3)c1 (stereo not drawn) | 37%
30 | CCCCCCc1cc2c3c(c(=O)oc2cc1OCC(=O)O)CCCC3 | 1%
31 | CC(=O)c1ccc2c(c1)C1C=CCC1C(c1cccc([N+](=O)[O-])c1)N2 (stereo not drawn) | 68% (active)
32 | Fc1ccc2c(c1)[C@H]1OCC[C@H]1[C@@H](c1ccco1)N2 | 34%
33 | CC12CCCCC1(O)[N+](=O)C1=C(CCCC1)N2[O-] (stereo not drawn) | 3%
34 | O=C(Nc1cc(C(F)(F)F)ccc1N1CCOCC1)C1Cc2ccccc2CN1C(=O)c1ccco1 (stereo not drawn) | 56%
35 | COCCCn1c(Cc2csc(Nc3cccc(Cl)c3)n2)nnc1SCC(=O)OC1CCCCC1 | 37%
36 | CCOC(=O)COc1cc2oc(=O)c3c(c2cc1CC)CCCC3 | 0%
37 | Fc1ccc2c(c1)C1C=CCC1C(c1cc3c(cc1Br)OCO3)N2 (stereo not drawn) | 84% (active)
38 | O=C(c1cccs1)N1N=C(c2ccccc2)CC1c1ccc(O)cc1 (stereo not drawn) | 21%
